# Records with an inconclusive call do not appear. Unmarked numbers belong to inactive results. The source made the active and inactive calls. The call rests on the fitted dose curve.
# Assay: p53 small molecule agonists, cell-based qHTS assay with rat liver microsomes: qHTS cell viability counter screen (AID 1963580); further: nearly all actives have a fitted effect of over 45% in size
# Details: p53RE-bla HCT-116 + rat microsomes, ATP viability, 16 h; series mostly up to 66 µM; activity change, negative = cytotoxicity: at the top concentration
# Description: National Center for Advancing Translational Sciences [NCATS]
# Division of Preclinical Innovation [DPI]
# U.S. Environmental Protection Agency [EPA]
# National Institutes of Environmental Health Sciences [NIEHS]
# National Toxicology Program [NTP]
# U.S. Food and Drug Administration [FDA]
# p53, a tumor suppressor protein, is activated following cellular insult, including DNA damage and other cellular stresses. The activation of p53 regulates cell fate by inducing DNA repair, cell cycle arrest, apoptosis, or cellular senescence. The activation of p53, therefore, is a good indicator of DNA damage and other cellular stresses. The CellSensor p53RE-bla HCT-116 cell line contains a stably integrated beta-lactamase reporter gene under control of the p53 response elements. The activation of the reporter gene under culture conditions can be detected by fluorescence intensity. This cell line was used to screen the Tox21 10K compound library in the condition of presence of rat liver microsomes and to identify agonists that activate the p53 signaling pathway after in vitro metabolic activation (Ooka et al., Archive of Toxicology 96:1975-1987, 2022). The cytotoxicity of the Tox21 compound library against the p53 RE-bla HCT-116 cell line was tested in parallel by measuring the intra cellular ATP content in the same wells.
# Tox21 Assay Protocol Summary:
# The p53RE-bla cells were dispensed at 4,000cells/3ul/well in 1536-well black-clear bottom plates. After the assay plates were incubated at 37 C, 5% CO2 incubator for 5 hours, 23 nL of compounds dissolved in DMSO, positive controls or DMSO only was transferred to the assay plate. Following compound addition, 3 uL of rat liver microsomes (Molecular Toxicology, Boone, NC) at final concentration of 0.5 mg/mL and 1uL of B-Nicotinamide adenine dinucleotide 2'-phosphate (NADPH) at final concentration of 0.5 mg/mL were transferred to the assay plate. The plates were incubated at 37 C for 16 hours. 1 uL of LiveBLAzer detection mixture was added to each well and the plates were incubated at room temperature in the dark for 2 h. Fluorescence intensity at 460 and 530 nm emission and 405 nm excitation were measured by an Envision plate reader. For cell viability readout that measures cytotoxicity, 4 ul/well of CellTiter-Glo reagent was added into the assay plates using a Flying Reagent Dispenser. After 30 min incubation at room temperature, the luminescence intensity in the plates was measured using a ViewLux plate reader.
# On the % scale 0 is the no-effect control and ±100 the full control effect; potency means the concentration at half of the fitted maximal effect.
SMILES,"activity change, negative = cytotoxicity",Potency
Cc1nc(-c2ccc(Cl)cc2)oc1COC(C)(C)C(=O)O,-10.8% [at 30.3 µM],
Cc1cc(O)c2c(c1)C(=O)c1cccc(O)c1C2=O,2.92% [at 30.3 µM],
CC(C)[C@H](N)C(=O)OCCOCn1cnc2c(=O)[nH]c(N)nc21,-1.55% [at 30.3 µM],
CCC(=O)O[C@]1(C(=O)COC)[C@@H](C)C[C@H]2[C@@H]3CCC4=CC(=O)C=C[C@]4(C)C3(F)[C@@H](O)C[C@@]21C (stereo not given in full),7.78% [at 30.3 µM],
CCCCCCC(=O)OCC,-5.33%,
CCCCCCCCCCOC(C)=O,1.74%,
Nc1ccnc(=O)[nH]1,-1.76%,
O=S(=O)(c1ccccc1)c1ccc(Cl)cc1,1.43%,
O=C1c2ccccc2C(=O)C1(O)O,-7.95%,
CCCCCCCCN,2.8%,
CC(C)(C)OC(=O)c1ccccc1C(=O)O,1.65%,
ClCCl,1.64%,
NCCCCCC(=O)O,-8.18% [at 30.3 µM],
CC(CN1CC(=O)NC(=O)C1)N1CC(=O)NC(=O)C1 (stereo not given),1.57%,
O[C@@H](CNC[C@H](O)[C@H]1CCc2cc(F)ccc2O1)[C@@H]1CCc2cc(F)ccc2O1,-10.4% [at 30.3 µM],
CCOC(=O)C1=NN(c2ccc(Cl)cc2Cl)C(C)(C(=O)OCC)C1 (stereo not given),8.03%,
C[C@@H]1CN(CCCn2c3ccccc3c3ccccc32)C[C@H](C)N1,-15.6% [at 30.3 µM],
O=C(O)CCN(C1(C(=O)NO)CCCC1)S(=O)(=O)c1ccc(Oc2ccc(F)cc2)cc1,1.52%,
CCCCCCCCCCCCCc1ccccc1,-2.01% [at 30.3 µM],
NC1[C@H]2CN(c3nc4c(cc3F)c(=O)c(C(=O)O)cn4-c3ccc(F)cc3F)C[C@@H]12 (stereo not given in full),-3.53% [at 30.3 µM],

SMILES,"activity change, negative = cytotoxicity",Potency
CCCCN1C=CN(C)C1,1.05% [at 13.5 µM],
CC(C)(C)C(=O)Oc1ccc(S(=O)(=O)Nc2ccccc2C(=O)NCC(=O)O)cc1,-0.351% [at 30.3 µM],
Cc1ccc2ccccc2n1,-8.46%,
CCN(CC)C(=O)Nc1ccc(OCC(O)CNC(C)(C)C)c(C(C)=O)c1 (stereo not given),-5.85% [at 30.3 µM],
CNCc1ccccc1,-15.3% [at 30.3 µM],
CCCCCCCCCCCCCCCCCC#N,,1.65 µM (active)
NCc1ccco1,-5.44%,
CC(CC(C#N)(c1ccccc1)C(C)C)N(C)C (stereo not given),-0.496% [at 30.3 µM],
OC[C@H](Cc1cccc(O)c1)[C@H](CO)Cc1cccc(O)c1,-6.02%,
C1OCOCO1,-1.37%,
COc1ccc(OC)c(NC(=O)CC(C)=O)c1,14.2%,
CCCCCCCCCCCCc1ccc(O)cc1,,40.8 µM (active)
Cc1ccc(N(CC2=NCCN2)c2cccc(O)c2)cc1,5.66% [at 30.3 µM],
C=C(C)C(=O)OCC(C)(C)COC(=O)C(=C)C,-13.9%,
COC(=O)c1cc(C(=O)OC)cc(S(=O)(=O)O)c1,-6.67%,
CCC(C)(C)C(=O)O,-1.88%,
CO[Si](C)(OC)c1ccccc1,-15.1%,
CCOC(=O)N1CCC(Nc2ccc(Cl)cc2N)CC1,-1.09% [at 30.3 µM],
NC(=O)C(c1ccccc1)(c1ccccc1)[C@@H]1CCN(CCc2ccc3c(c2)CCO3)C1,-0.821% [at 30.3 µM],
Cc1ccc(-n2nc(C(C)(C)C)cc2NC(=O)Nc2ccc(OCCN3CCOCC3)c3ccccc23)cc1,3.87% [at 30.3 µM],

# From PubChem BioAssay (Tox21)
